This is a sample that favours compounds with a hit; in the whole collection about 7.4% have one here.
FLuc counter – inhibits or activates purified firefly luciferase, miR-21 counter-screen. purified FLuc, Km substrates, luminescence inhibition. Potency, µM (titrated, usually from 57.5 µM), without a hit: at the top dose activity change, negative = inhibition, hits mostly inhibitors. 360,000 compounds, 6.9% hits. AID 588342;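 further: plate controls were vehicle for no effect and reference inhibitor for full effect; nearly all actives have a fitted effect of over 55% in size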
Target sequence (P08659 whole entry, looked up): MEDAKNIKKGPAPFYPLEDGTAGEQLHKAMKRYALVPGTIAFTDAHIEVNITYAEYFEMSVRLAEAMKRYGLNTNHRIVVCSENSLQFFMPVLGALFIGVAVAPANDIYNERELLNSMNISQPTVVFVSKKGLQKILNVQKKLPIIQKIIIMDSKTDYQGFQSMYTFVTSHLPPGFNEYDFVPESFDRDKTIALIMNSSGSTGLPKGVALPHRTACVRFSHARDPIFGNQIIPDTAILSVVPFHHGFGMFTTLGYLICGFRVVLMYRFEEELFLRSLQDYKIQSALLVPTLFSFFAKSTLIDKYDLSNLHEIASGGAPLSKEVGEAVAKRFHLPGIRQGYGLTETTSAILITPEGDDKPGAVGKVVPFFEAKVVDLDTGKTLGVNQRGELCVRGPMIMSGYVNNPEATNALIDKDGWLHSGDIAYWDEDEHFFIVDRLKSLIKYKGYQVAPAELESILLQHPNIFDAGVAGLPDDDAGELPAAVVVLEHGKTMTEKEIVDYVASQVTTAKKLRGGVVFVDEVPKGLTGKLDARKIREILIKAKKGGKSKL
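Purified P. pyralis luciferase, 10 nM final, with Km-level 10 uM D-luciferin and 10 uM ATP in 50 mM Tris acetate pH 7.5, 10 mM Mg acetate, 0.01% Tween-20, 0.05% BSA; 6-point qHTS titration about 60 µM downward; luminescence read.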
Luc counter – counter-screen: inhibitors of Kinase-Glo firefly luciferase; Q27757; Kinase-Glo luciferase, ATP luminescence, 8 min; Potency, µM (titrated, usually from 38.3 µM), for inactives: at the highest dose activity change, negative = inhibition, usual class: inhibitors; 200,000 compounds, 0.28% hits; AID 1379; further: on the % scale 0 is the no-effect control and ±100 the full control effect; nearly all actives have a fitted effect of over 60% in size
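Inhibition of Kinase-Glo luciferase light generation was assessed at 10 uM ATP in pH 7.2 imidazole buffer, with luminescence measured after eight minutes at ambient temperature.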
Rab9 prom act – activates the Rab9 promoter; AID 485297; Potency, µM (highest dose often 9.22 µM), for inactives: at the highest dose activation, negative = inhibition, actives largely listed as activators; 320,000 compounds, 2.8% hits; Huh7 Rab9 promoter-luciferase reporter, luminescence, 24 h; further: % of control where 0% means no effect; nearly all actives have a fitted effect of over 60% in size
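Cell-based reporter: Huh7 stable for Rab9 promoter-driven luciferase, plated in reduced-serum medium with 10% FBS at 1500 cells/well, compound-treated 24 h at 37 °C, luminescence read after 10 min reagent.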
NPC1 promoter act – activates the NPC1 promoter; Huh7 NPC1 promoter luciferase reporter, 24 h; Potency, µM (series often up to 9.22 µM), for the others: at the top dose activation, usual class: activators; 320,000 compounds, 2.4% hits; AID 485313; further: % of control where 0% means no effect; nearly all actives have a fitted effect of over 60% in size
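Readout is luciferase luminescence, reflecting NPC1 promoter activation in stably transfected Huh7 cells after 24 h compound exposure at 37 °C in reduced-serum medium with 10% FBS.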
SMN2 splice enh – enhancers of SMN2 splice variant expression. HEK293 SMN2-luciferase splicing reporter, luminescence, 30-36 h. Potency, µM (titrated, usually from 46.1 µM), for the others: at the highest dose activity change, positive = activation, hits mostly activators. 210,000 compounds, 2.8% hits; further: % of control where 0% means no effect; nearly all actives have a fitted effect of over 55% in size
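HEK293 cells carry an SMN2 minigene-luciferase reporter in which exon 7 inclusion puts luciferase in frame. Cells were seeded at 2000 cells/well, attached for 10-12 hours, then exposed to compounds for 30-36 hours at 37C before ONE-Glo luminescence.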
ELG1 genotoxic – induces genotoxicity in HEK293T cells with luciferase-tagged ELG1; HEK293T ELG1-luciferase reporter, luminescence, 16 h; Potency, µM (highest dose often 46 µM), for the others: at the highest dose activity change, positive = activation, actives largely listed as activators; 330,000 compounds, 1.3% hits; further: % of control where 0% means no effect; nearly all actives have a fitted effect of over 60% in size
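DMSO vehicle served as control against compound-treated ELG1-luciferase HEK293T cells; exposure lasted 16 hr at 37 °C and 5% CO2, followed by ONE-Glo luminescence detection after 30 min.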
* hit, by the source's call; ? = inconclusive; · = not tested or not shown; [ ] = another dose, or the depositor's remark. The call rests on the fitted dose curve; in most records, active means well fitted curve in the direction sought with a large enough effect; inconclusive means small, poorly fitted or top-dose-only effect, or another doubt; inactive means no such curve, though single readings can be large; an effect the other way counts as inactive or inconclusive. Potency means the concentration at half of the fitted maximal effect.

SMILES | FLuc counter | Luc counter | Rab9 prom act | NPC1 promoter act | SMN2 splice enh | ELG1 genotoxic
COc1ccccc1NCC(=O)c1ccc(Cl)cc1 | 17µM* | · | 10% | 1% | · | 0%
c1ccc(CSc2nnc(-c3ccncc3)o2)cc1 | ? | 3% | ? | ? | 28% | 0%
CCN(CC)CCN(Cc1cc2cc3c(cc2[nH]c1=O)OCO3)C(=S)NC | 1% | · | -5% | 0% | · | 1%
CC(C)C(=O)Nc1ccc(NC(=O)c2ccccn2)cn1 | 6.7µM* | · | 0.56µM* | 0.71µM* | · | ?
Clc1ccc(-c2cn3cccnc3n2)cc1Cl | 17µM* | -3% | ? | ? | ? | ?
COc1ccc(CCNC(=O)c2c(C)nn(-c3ccc(F)cc3)c2-n2cccc2)cc1OC | 0% | · | · | · | · | ·
COc1cccc(C(=O)c2sc(NC(C)C)nc2N)c1 | -13% | 1% | -1% | -6% | 20µM* | -5%
Cc1[nH]n(-c2cccc(Cl)c2)c(=O)c1C=NC12CN3CN(CN(C3)C1)C2 | -1% | -2% | 2% | -1% | -7% | 1%
COc1ccc(OCC(=O)N(C)Cc2ccccc2)cc1 | -1% | -3% | 7% | -6% | 1% | 6%
CCOc1cc(-c2ccc(OC(=O)c3ccc(Cl)cc3)c(OC)c2)cc(=O)c2c(C)oc(C)c12 | -7% | · | · | · | · | ·
Cc1ccc(-n2ncc3c(NCc4ccccc4)ncnc32)cc1C | 21µM* | · | · | · | · | ·
O=C(COC(=O)c1cnccn1)c1ccccc1 | ? | -2% | -5% | 1% | -16% | -2%
CC1=NN(c2ccc(C)cc2)C(=O)/C1=C\C=C\c1ccccc1 | ? | -8% | 1% | 1% | -38% | -8%
COc1ccc(-c2nn(-c3ccccc3)cc2N)cc1 | 11µM* | -4% | 2.8µM* | 3.5µM* | 14µM* | ?
CCOC(=O)c1cc(C)sc1NC(=O)CN1CCN(C(=O)C2CCCO2)CC1 (configuration not stated) | 1% | · | 6% | -3% | · | -10%
Cc1ccnc(NC(=O)c2cccc(NC(=O)c3ccccc3C)c2)c1 | ? | · | 1% | 3% | · | 2%
CCOC(=O)/C(=N\Nc1ncnc2ccccc12)c1ccc(C)cc1 | 12µM* | · | ? | ? | · | ?
Oc1cc(Br)ccc1C=Nc1ccc(N2CCCCC2)cc1 | 1.2µM* | · | 26% | 1% | · | -6%
Cc1ccc(-c2ocnc2C(=O)Nc2nc(C)cs2)cc1 | ? | · | 27% | ? | · | 13%
O=C(c1cnccn1)N1CCC2(CCN(Cc3ccccc3)CC2)CC1 | · | -2% | · | · | 0% | ·
CC(C)(C)C(=O)Nc1ccc(C(=O)NNC(=O)c2ccccc2)cc1 | ? | -2% | 20% | 17% | 8% | 10%
COc1ccc(-c2cc(C(=O)O)n(Cc3ccccc3)n2)cc1 | ? | · | · | · | -9% | ·
CCn1cc(Cl)c(C(=O)Nc2ccc3c(c2)OCCO3)n1 | 6µM* | -23% | 1.6µM* | 3.2µM* | 11µM* | ?
CC(C)CC(=O)Nc1nnc(S(=O)(=O)Nc2ccccc2)s1 | -1% | · | -2% | -11% | · | 4%
CC1=NN(c2cccc(C(=O)O)c2)C(=O)/C1=C\C=C/c1ccccc1 | 2.4µM* | -2% | -3% | -5% | 10% | -9%
SMILES | FLuc counter | Luc counter | Rab9 prom act | NPC1 promoter act | SMN2 splice enh | ELG1 genotoxic
Cc1nc(NC(=S)NC(=O)c2ccccc2)sc1C | ? | · | 3.2µM* | 4µM* | · | ?
CC(C)(C)c1ccc(OCc2ccc(C(=O)Nc3cccnc3)o2)cc1 | 15µM* | · | 0.35µM* | 0.45µM* | · | ?
C/C(=N\Nc1nc2ccccc2s1)c1ccc(Br)s1 | 15µM* | · | 15% | 26% | · | -8%
O=[N+]([O-])c1cc(Cl)ccc1-c1nc(-c2ccccc2)no1 | 1.2µM* | -4% | 3.2µM* | 3.5µM* | 17%[1.84 µM] | ?
Nc1nc2ccc([N+](=O)[O-])cc2[nH]1 | 0% | · | -1% | -4% | · | -11%
CC1=NC(=O)C(N=Nc2cccc(O)c2)N1c1ccccc1 (configuration not stated) | 6.7µM* | -3% | 7% | -6% | -11% | 15µM*
COC(C[C@H](O)C[C@@H](O)COCc1ccccc1)OC | -1% | · | -6% | -7% | · | 2%
COc1cccc(NC(=O)CN(C)C(=O)C(C)Sc2ccccc2)c1 (configuration not stated) | -1% | · | 2% | 0% | · | -2%
c1ccc(CSc2nnc3ccc(-c4cccs4)nn23)nc1 | · | 3% | 10% | 4% | ? | 7%
COc1cccc(-c2nccc(NCc3cccc(C)c3)n2)c1 | · | -4% | · | · | 11µM* | ·
O=CN(/C=C1\Sc2ccccc2C1=O)Cc1ccccc1 | 11µM* | -4% | 18% | 10% | -4% | ?
COc1ccccc1-c1nnc(NC(=O)C(C)C)s1 | ? | -1% | 12% | ? | 19% | 19%
O=C(O)c1ccc(N/N=C/c2ccc(OC(=O)c3ccccc3Cl)cc2)cc1 | 1.9µM* | 2% | ? | ? | -28% | ?
CN(C)S(=O)(=O)c1cccc(-n2sc3ccccc3c2=O)c1 | 11µM* | -7% | ? | 10% | 8% | 1%
O=C(COc1ccccc1)Nc1nc2cc3c(cc2s1)OCCO3 | -17% | · | 5% | 0% | · | ?
CCCOC(=O)Nc1ccc(N2CCCCC2)cc1 | 3µM* | -7% | · | · | 14µM* | ·
CCCn1cc(NC(=O)c2cc(-c3ccccc3)on2)cn1 | 13µM* | -1% | ? | 18% | 23% | 23µM*
CCn1c(C)nc2cc(NC(=O)Nc3cccc(C(C)=O)c3)ccc21 | 1.5µM* | · | ? | 2.8µM* | · | -9%
COc1ccccc1NC(=O)CSc1nc2c(oc3ccccc32)c(=O)n1-c1ccccc1F | 0% | · | · | · | -6% | ·
c1ccc(CSc2ccc(-c3cccs3)nn2)nc1 | 24µM* | -3% | 2.2µM* | 3.5µM* | 16µM* | 17%
O=C(CSCc1ccccc1F)NCc1ccccc1 | 24µM* | 3% | ? | ? | ? | ?

Screening results from PubChem BioAssay.
